Assay results published in the supplement of paper PMC10849652.
About 7,900 targets were measured; listed, in parts, are those with a hit and a random draw of the rest. About 0.6% of all pairs of compound and target were hits.

Assays:
Assay in all cases: log2 fold change, soluble protein after heating vs DMSO (PISA); higher = thermal stabilisation; K562 cells, 10 uM, 30 min; active = over 0.2 and 3.5 SD of the protein, either way, in both replicates (recomputed)
[1] = compound: C1=CC=C(C=C1)[C@H](COC2=CC3=C(C=C2)NC(=O)N3)NC(=O)C4=CC=CN(C4=O)CC5=CC(=C(C=C5)F)F
In short: (§1)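 Soluble protein was defined as the supernatant after 21,000xg for 90 min. It came from K562 cells at 2×10^6 cells/mL given 10 μM compound for 30 min, heated in aliquots for 3 min across 48°C-58°C, pooled, and extracted in PBS with 0.5% NP-40 at 4°C, and was quantified by TMTpro 16plex LC-MS/MS with equalised channel sums. Thermal stability against control samples, from duplicates, is reported as log2 fold change.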

[2] = compound: CC1=C(SC2=C1C(=N[C@H](C3=NN=C(N32)C)CC(=O)N)C4=CC=C(C=C4)Cl)C
In short: as §1

[3] = compound: CC1=C2C(=CC=C1)N=C(N(C2=O)C3=CC=CC=C3C)CN4C=NC5=C(N=CN=C54)N
In short: as §1

[4] = compound: Cc1sc2c(c1C)C(c1ccc(Cl)cc1)=N[C@@H](CC(=O)OC(C)(C)C)c1nnc(C)n1-2
In short: as §1

[5] = compound: c1ccc([C@@H]2C[C@H]2NC2CCNCC2)cc1
In short: as §1

Measured: log2 fold change

TP53BP1 isoform 2 (UniProt Q12888)
inactive: [1] -0.025 | [2] -0.016 | [3] 0.025 | [4] 0.001 | [5] 0.032

UGGT1 (UniProt Q9NYU2)
inactive: [1] 0.032 | [2] 0.027 | [3] -0.003 | [4] -0.007 | [5] -0.021

VTI1B (UniProt Q9UEU0)
inactive: [1] 0.015 | [2] -0.002 | [3] 0.045 | [4] -0.032 | [5] 0.02

UBE2D1 (UniProt P51668)
Sequence of UniProt P51668 (P51668 whole entry, looked up): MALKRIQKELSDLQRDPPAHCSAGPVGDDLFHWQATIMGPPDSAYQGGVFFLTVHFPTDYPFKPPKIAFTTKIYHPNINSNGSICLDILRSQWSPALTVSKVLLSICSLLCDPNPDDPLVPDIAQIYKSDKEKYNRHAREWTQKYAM
inactive: [1] -0.053 | [2] -0.014 | [3] 0.065 | [4] -0.081 | [5] -0.035

TRAPPC8 (UniProt Q9Y2L5)
inactive: [1] -0.01 | [2] 0.05 | [3] 0.046 | [4] 0.012 | [5] -0.018

VPS39 (UniProt Q96JC1)
inactive: [1] -0.087 | [2] 0.018 | [3] 0.071 | [4] -0.009 | [5] -0.052

UBAP2L isoform 1 (UniProt Q14157)
inactive: [1] 0.038 | [2] 0.004 | [3] 0.059 | [4] 0.001 | [5] 0.011

UTP3 (UniProt Q9NQZ2)
inactive: [1] 0.049 | [2] -0.312 | [3] -0.041 | [4] 0.042 | [5] -0.007

TMEM192 (UniProt Q8IY95)
inactive: [1] 0.02 | [2] -0.03 | [3] 0.018 | [4] -0.024 | [5] 0.032

UTP4 (UniProt Q969X6)
inactive: [1] 0.009 | [2] 0.039 | [3] -0.044 | [4] 0.004 | [5] -0.021

TNPO2 (UniProt O14787)
inactive: [1] -0.067 | [2] 0.03 | [3] 0.158 | [4] -0.051 | [5] -0.005

TMEM263 (UniProt Q8WUH6)
inactive: [1] -0.152 | [2] 0.047 | [3] 0.156 | [4] -0.072 | [5] -0.031

TNPO1 (UniProt Q92973)
inactive: [1] -0.017 | [2] 0.008 | [3] -0.012 | [4] -0.009 | [5] 0.018

VRK1 (UniProt Q99986)
inactive: [1] -0.13 | [2] 0.02 | [3] 0.178 | [4] -0.019 | [5] -0.136

UBE2J2 isoform 3 (UniProt Q8N2K1)
inactive: [1] 0.003 | [2] 0.078 | [3] -0.106 | [4] -0.014 | [5] -0.144

WDHD1 (UniProt O75717)
inactive: [1] -0.014 | [2] 0.085 | [3] 0.121 | [4] 0.002 | [5] 0.015

TRABD (UniProt Q9H4I3)
inactive: [1] 0.005 | [2] -0.034 | [3] -0.054 | [4] 0.027 | [5] -0.054

TXNRD1 (UniProt Q16881)
Sequence of UniProt Q16881 (Q16881 whole entry, looked up): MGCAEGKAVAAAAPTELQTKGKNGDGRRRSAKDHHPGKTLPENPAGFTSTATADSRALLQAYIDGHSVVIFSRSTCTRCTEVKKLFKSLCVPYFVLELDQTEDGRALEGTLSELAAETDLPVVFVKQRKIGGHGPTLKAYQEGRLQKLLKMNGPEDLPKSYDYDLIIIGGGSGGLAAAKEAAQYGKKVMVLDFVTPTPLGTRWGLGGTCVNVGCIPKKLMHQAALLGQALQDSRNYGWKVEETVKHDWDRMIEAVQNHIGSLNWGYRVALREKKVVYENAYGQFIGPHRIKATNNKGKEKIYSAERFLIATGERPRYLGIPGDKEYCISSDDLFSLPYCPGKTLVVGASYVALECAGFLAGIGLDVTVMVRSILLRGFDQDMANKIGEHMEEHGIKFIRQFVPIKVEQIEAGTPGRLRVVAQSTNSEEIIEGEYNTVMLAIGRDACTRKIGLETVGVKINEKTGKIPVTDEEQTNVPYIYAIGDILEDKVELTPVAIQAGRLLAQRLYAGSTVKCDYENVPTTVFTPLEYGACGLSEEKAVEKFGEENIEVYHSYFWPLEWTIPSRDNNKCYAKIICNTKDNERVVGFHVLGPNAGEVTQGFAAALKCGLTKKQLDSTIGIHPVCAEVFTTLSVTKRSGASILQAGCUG
inactive: [1] -0.066 | [2] 0.086 | [3] 0.023 | [4] -0.031 | [5] -0.032

XPNPEP1 isoform 3 (UniProt Q9NQW7)
inactive: [1] -0.017 | [2] 0.081 | [3] 0.021 | [4] 0.002 | [5] -0.029

TTC4 (UniProt O95801)
inactive: [1] -0.089 | [2] -0.008 | [3] 0.099 | [4] 0.022 | [5] -0.029

UBE2J1 (UniProt Q9Y385)
inactive: [1] -0.061 | [2] -0.011 | [3] 0.05 | [4] -0.039 | [5] -0.068

TNFRSF10A (UniProt O00220)
inactive: [1] 0.033 | [2] 0.006 | [3] -0.058 | [4] 0.024 | [5] 0.01

UBA6
inactive: [1] -0.018 | [2] 0 | [3] 0.06 | [4] 0.001 | [5] -0.002

UGDH (UniProt O60701)
inactive: [1] 0.025 | [2] 0.052 | [3] 0.103 | [4] -0.04 | [5] -0.038

WDR7 (UniProt Q9Y4E6)
Sequence of UniProt Q9Y4E6 (Q9Y4E6 whole entry, looked up): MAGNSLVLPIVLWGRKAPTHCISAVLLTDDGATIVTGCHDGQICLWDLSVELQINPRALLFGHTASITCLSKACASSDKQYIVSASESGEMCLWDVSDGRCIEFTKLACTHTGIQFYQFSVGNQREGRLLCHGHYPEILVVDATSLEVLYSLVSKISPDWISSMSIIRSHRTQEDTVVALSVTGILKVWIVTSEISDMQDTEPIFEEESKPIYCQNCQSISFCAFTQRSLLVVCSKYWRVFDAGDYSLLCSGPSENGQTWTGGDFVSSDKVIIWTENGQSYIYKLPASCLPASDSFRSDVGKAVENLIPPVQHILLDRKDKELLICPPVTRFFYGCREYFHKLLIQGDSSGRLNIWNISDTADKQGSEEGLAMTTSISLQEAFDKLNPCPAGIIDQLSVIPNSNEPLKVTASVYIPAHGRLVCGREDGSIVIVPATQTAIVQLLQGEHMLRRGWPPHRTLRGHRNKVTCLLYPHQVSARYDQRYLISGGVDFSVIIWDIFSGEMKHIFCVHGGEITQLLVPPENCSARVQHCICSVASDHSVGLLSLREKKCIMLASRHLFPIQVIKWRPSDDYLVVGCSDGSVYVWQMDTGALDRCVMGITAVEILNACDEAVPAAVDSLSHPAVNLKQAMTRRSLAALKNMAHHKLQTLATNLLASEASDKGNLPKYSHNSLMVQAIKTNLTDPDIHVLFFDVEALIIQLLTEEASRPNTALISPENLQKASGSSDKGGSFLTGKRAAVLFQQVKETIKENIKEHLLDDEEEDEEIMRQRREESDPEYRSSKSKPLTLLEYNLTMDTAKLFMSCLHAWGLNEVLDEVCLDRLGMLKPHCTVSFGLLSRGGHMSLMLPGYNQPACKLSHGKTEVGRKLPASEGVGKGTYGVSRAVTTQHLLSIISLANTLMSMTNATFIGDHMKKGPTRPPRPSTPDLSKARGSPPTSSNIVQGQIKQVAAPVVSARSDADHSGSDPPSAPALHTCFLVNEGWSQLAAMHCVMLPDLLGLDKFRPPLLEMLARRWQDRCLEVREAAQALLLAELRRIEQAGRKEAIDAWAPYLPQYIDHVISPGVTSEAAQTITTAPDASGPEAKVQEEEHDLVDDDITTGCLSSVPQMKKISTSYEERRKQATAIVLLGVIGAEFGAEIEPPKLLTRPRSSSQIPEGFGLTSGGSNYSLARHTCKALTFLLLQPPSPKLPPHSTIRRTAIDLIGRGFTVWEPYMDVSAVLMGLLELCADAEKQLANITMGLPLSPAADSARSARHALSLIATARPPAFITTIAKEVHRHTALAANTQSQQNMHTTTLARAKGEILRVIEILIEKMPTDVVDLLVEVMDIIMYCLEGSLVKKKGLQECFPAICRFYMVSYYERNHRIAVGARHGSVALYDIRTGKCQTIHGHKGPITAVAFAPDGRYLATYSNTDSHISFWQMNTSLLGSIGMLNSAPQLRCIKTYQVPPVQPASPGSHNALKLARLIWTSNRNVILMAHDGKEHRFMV
inactive: [1] -0.037 | [2] 0.013 | [3] -0.068 | [4] -0.131 | [5] -0.093

UBXN8 (UniProt O00124)
inactive: [1] 0.3 | [2] -0.074 | [3] 0.192 | [4] 0.099 | [5] -0.055

TMEM219 (UniProt Q86XT9)
inactive: [1] 0.066 | [2] -0.023 | [3] -0.172 | [4] 0.016 | [5] -0.162

TRIP10 isoform 2 (UniProt Q15642)
inactive: [1] -0.039 | [2] 0.085 | [3] 0.222 | [4] 0.03 | [5] -0.026

XPO5 (UniProt Q9HAV4)
inactive: [1] -0.037 | [2] 0.042 | [3] 0.02 | [4] -0.024 | [5] -0.01

TPR (UniProt P12270)
inactive: [1] 0.053 | [2] 0.014 | [3] 0.001 | [4] 0.083 | [5] 0.043

WARS2 (UniProt Q9UGM6)
inactive: [1] -0.025 | [2] -0.009 | [3] 0.104 | [4] -0.002 | [5] 0.06

WDR47 (UniProt O94967)
Sequence of UniProt O94967 (O94967 whole entry, looked up): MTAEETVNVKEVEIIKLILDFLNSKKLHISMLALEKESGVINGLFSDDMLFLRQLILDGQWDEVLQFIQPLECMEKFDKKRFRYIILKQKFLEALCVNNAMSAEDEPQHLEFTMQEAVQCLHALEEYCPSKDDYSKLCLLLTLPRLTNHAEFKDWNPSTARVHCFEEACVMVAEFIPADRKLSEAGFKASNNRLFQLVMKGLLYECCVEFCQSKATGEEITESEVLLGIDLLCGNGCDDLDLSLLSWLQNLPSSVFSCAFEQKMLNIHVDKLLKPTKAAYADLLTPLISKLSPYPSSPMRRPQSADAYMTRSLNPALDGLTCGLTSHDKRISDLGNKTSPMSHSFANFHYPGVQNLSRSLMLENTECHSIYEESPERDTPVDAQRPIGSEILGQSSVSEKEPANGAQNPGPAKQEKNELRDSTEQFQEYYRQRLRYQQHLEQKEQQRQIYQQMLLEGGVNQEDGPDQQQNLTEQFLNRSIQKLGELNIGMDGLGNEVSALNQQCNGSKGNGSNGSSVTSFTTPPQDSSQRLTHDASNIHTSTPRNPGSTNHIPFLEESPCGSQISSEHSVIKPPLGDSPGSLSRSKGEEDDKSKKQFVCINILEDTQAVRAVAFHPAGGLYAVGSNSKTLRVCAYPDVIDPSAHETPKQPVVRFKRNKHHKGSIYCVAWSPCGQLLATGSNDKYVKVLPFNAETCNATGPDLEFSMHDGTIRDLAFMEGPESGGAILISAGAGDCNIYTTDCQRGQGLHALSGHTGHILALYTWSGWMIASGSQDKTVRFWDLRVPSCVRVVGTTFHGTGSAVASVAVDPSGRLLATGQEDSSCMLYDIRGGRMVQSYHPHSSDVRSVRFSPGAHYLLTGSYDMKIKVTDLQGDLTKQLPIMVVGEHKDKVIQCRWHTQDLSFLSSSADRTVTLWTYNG
inactive: [1] 0.019 | [2] 0.004 | [3] -0.042 | [4] -0.031 | [5] 0.078

TMEM120A (UniProt Q9BXJ8)
inactive: [1] -0.126 | [2] 0.056 | [3] 0.012 | [4] -0.11 | [5] -0.049

WDCP (UniProt Q9H6R7)
inactive: [1] 0.013 | [2] 0 | [3] -0.015 | [4] 0.039 | [5] 0.145

U2AF1 isoform 2 (UniProt Q01081)
inactive: [1] 0.021 | [2] 0.03 | [3] 0.11 | [4] -0.02 | [5] 0.035

UBAP2L isoform 5 (UniProt Q14157)
inactive: [1] 0.055 | [2] 0.036 | [3] 0 | [4] -0.016 | [5] 0.017

TMEM70 (UniProt Q9BUB7)
inactive: [1] -0.002 | [2] 0.065 | [3] 0.057 | [4] -0.05 | [5] -0.002

VPS33A (UniProt Q96AX1)
inactive: [1] -0.039 | [2] 0.053 | [3] 0.147 | [4] 0.059 | [5] -0.041

WASHC5 (UniProt Q12768)
inactive: [1] 0.034 | [2] 0.042 | [3] 0.09 | [4] 0.003 | [5] -0.041

WASH2P (UniProt Q6VEQ5)
inactive: [1] 0.015 | [2] -0.015 | [3] 0.026 | [4] 0.041 | [5] 0.027

TRAPPC3 (UniProt O43617)
Sequence of UniProt O43617 (O43617 whole entry, looked up): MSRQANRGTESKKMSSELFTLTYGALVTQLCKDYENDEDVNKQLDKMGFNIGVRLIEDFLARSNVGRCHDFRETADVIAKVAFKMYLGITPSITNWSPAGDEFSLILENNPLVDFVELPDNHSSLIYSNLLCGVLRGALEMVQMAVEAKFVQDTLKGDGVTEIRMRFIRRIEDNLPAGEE
inactive: [1] -0.025 | [2] 0.03 | [3] 0.036 | [4] -0.024 | [5] 0.007

TMEM184C (UniProt Q9NVA4)
inactive: [1] 0 | [2] 0.078 | [3] 0.022 | [4] 0.045 | [5] 0.22

VPS8 (UniProt Q8N3P4)
inactive: [1] -0.08 | [2] 0.106 | [3] 0.042 | [4] -0.034 | [5] 0.017

TMEM9B (UniProt Q9NQ34)
inactive: [1] 0.043 | [2] 0.074 | [3] 0.093 | [4] -0.041 | [5] -0.011

U2AF2 (UniProt P26368)
inactive: [1] -0.004 | [2] 0.057 | [3] 0.045 | [4] 0.044 | [5] 0.005

TMEM128 (UniProt Q5BJH2)
inactive: [1] -0.038 | [2] -0.001 | [3] 0.185 | [4] -0.1 | [5] 0

TOM1 isoform 2 (UniProt O60784)
Sequence of UniProt O60784 (O60784 whole entry, looked up): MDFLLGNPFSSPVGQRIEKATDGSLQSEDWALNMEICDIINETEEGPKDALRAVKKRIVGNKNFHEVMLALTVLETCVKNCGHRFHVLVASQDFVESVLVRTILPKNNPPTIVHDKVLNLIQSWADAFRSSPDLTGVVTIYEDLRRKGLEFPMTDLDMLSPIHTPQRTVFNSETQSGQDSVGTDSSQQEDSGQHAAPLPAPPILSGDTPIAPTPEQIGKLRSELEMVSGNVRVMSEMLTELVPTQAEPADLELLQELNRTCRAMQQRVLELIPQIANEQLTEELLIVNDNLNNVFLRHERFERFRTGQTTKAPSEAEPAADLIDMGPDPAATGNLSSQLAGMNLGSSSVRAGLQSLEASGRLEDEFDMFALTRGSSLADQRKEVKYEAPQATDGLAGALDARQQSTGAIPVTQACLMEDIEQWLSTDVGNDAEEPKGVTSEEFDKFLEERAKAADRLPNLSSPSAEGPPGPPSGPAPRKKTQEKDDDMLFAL
inactive: [1] 0.044 | [2] 0.001 | [3] -0.074 | [4] 0.046 | [5] 0.008

TPM2 (UniProt P07951)
Sequence of UniProt P07951 (P07951 whole entry, looked up): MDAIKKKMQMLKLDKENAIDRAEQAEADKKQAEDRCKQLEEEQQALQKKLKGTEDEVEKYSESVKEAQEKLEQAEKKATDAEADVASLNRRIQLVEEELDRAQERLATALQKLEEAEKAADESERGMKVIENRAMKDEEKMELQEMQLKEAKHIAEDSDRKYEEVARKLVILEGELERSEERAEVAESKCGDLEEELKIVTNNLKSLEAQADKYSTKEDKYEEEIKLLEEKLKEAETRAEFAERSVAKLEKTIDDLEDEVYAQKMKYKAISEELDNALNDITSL
inactive: [1] -0.041 | [2] -0.117 | [3] -0.195 | [4] -0.017 | [5] 0.014

WNK1 isoform 7 (UniProt Q9H4A3)
inactive: [1] -0.011 | [2] 0.023 | [3] 0.049 | [4] -0.007 | [5] -0.003

TUBAL3 (UniProt A6NHL2)
Sequence of UniProt A6NHL2 (A6NHL2 whole entry, looked up): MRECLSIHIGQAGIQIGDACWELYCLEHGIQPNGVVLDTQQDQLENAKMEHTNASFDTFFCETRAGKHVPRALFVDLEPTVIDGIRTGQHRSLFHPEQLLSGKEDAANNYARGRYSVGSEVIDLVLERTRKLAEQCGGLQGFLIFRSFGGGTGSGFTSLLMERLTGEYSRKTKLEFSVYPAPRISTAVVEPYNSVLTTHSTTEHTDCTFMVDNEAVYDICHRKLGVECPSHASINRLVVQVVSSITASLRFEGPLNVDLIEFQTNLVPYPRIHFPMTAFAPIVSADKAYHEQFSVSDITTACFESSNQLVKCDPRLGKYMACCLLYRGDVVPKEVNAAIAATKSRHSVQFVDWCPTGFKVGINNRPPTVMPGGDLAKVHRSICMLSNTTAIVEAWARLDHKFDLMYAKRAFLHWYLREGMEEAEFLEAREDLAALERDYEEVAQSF
inactive: [1] -0.196 | [2] -0.012 | [3] 0.096 | [4] -0.051 | [5] 0.029

UBE3D (UniProt Q7Z6J8)
Sequence of UniProt Q7Z6J8 (Q7Z6J8 whole entry, looked up): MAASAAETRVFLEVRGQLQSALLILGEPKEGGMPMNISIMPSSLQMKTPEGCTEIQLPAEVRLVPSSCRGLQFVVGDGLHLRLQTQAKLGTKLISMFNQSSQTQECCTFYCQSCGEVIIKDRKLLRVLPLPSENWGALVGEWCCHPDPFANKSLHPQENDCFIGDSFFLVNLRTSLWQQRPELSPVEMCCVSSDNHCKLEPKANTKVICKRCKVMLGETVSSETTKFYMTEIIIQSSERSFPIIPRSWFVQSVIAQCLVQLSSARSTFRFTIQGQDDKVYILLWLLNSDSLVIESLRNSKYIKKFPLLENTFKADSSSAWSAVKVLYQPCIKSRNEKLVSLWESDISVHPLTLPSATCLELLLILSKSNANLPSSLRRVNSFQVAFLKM
inactive: [1] 0.034 | [2] 0.057 | [3] 0.001 | [4] -0.051 | [5] 0.009

UBA1 (UniProt P22314)
inactive: [1] -0.162 | [2] 0.044 | [3] 0.134 | [4] 0.044 | [5] -0.08

TMEM63B (UniProt Q5T3F8)
inactive: [1] 0.059 | [2] -0.005 | [3] -0.099 | [4] -0.036 | [5] -0.04
